# Bioassay records: PubChem, National Center for Advancing Translational Sciences (NCATS)
# Only some compounds are listed: those with a hit (about 8% of all), similar ones and a draw of the others.
# SW480 rereplic – induces DNA re-replication in SW480 colon adenocarcinoma cells; SW480 DNA re-replication, Hoechst DNA content imaging, 48 h; Potency, µM (series often up to 46.1 µM), most hits filed as activators; AID 624297; 340,000 tested, 1.8% active; further: nearly all actives have a fitted effect of over 55% in size
#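 SW480 cells exposed to compounds for 48 hr at 37 C, 5% CO2, then Hoechst-stained 40 min. Nuclear DNA content imaged by fluorescence scanning (405 nm excitation, 500-530 nm emission); re-replication scored as increased high-intensity nuclei.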
# MCF10A rerep – inducers of DNA re-replication in MCF 10A breast cells; Potency, µM (top dose mostly 46.1 µM), hits mostly activators; 350,000 tested, 2.9% active; MCF 10A DNA re-replication, Hoechst nuclear intensity, 48 h; further: nearly all actives have a fitted effect of over 50% in size
# KB-V1 MDR tox – kills drug-selected multidrug resistant KB-V1 cells; 400,000 tested, 3.4% active; Potency, µM (doses to about 46.1 µM), most hits filed as cytotoxic; KB-V1 MDR cells viability, CellTiter-Glo, 72 h; further: nearly all actives have a fitted effect of over 60% in size
#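 Cytotoxicity toward P-gp-expressing KB-V1 cells was determined as loss of CellTiter-Glo luminescence after 72 h at 37 degrees C. Compounds were tested in quantitative HTS format across a concentration range, with curves fitted to normalized data.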
# HT1080NT lethal – kills 2HG-producing HT-1080-NT fibrosarcoma cells; HT-1080-NT fibrosarcoma viability, CellTiter-Glo ATP luminescence, 48 h; Potency, µM (titrated, usually from 46.1 µM), hits mostly cytotoxic; 360,000 tested, 1.6% active;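 further: NT is the 2HG producing partner of a matched IDH1 knockdown line; nearly all actives have a fitted effect of over 55% in size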
#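 Toxicity toward the 2HG-producing NT line was scored as %Activity, normalised to DMSO and no-cell wells, from CellTiter-Glo luminescence after 48 hours' treatment.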
# KB-3-1 tox – kills parental KB-3-1 adenocarcinoma cells | KB-3-1 viability, CellTiter-Glo ATP luminescence, 72 h | Potency, µM (doses to about 46.1 µM), actives largely listed as cytotoxic | 400,000 tested, 1.4% active; further: nearly all actives have a fitted effect of over 60% in size
#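 Viability of parental KB-3-1 cells, measured by CellTiter-Glo luminescence, followed a 72 h incubation at 37 °C with pinned compounds in phenol-red-free DMEM containing 10% FBS.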
# HT1080 IDH1KD tx – toxicity to HT-1080 IDH1 knockdown cells (counter line); HT-1080 IDH1 knockdown viability, ATP luminescence, 48 h; 360,000 tested, 2% active; AID 686971; Potency, µM (titrated, usually from 46.1 µM), usual class: cytotoxic
#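 IDH1KD HT-1080 cells, 750/well, RPMI + 5% FBS; compound pinned after 2 h settling; 48 h, 37 °C; CellTiter-Glo luminescence; % activity normalised to DMSO and no-cell wells; curves fitted, classed by r2 and efficacy.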
# Hits are given with their value; 0 = inactive; ? = inconclusive; - = no result given; [ ] = dose if it differs, or a comment. The call rests on the fitted dose curve; in most records, active means well fitted curve in the direction sought with a large enough effect; inconclusive means small, poorly fitted or top-dose-only effect, or another doubt; inactive means no such curve, though single readings can be large; an effect the other way counts as inactive or inconclusive.
SMILES,SW480 rereplic,MCF10A rerep,KB-V1 MDR tox,HT1080NT lethal,KB-3-1 tox,HT1080 IDH1KD tx
CC(C)C(=O)Nc1cccc(COc2ccccc2CN(Cc2ccccc2)C(=O)OC(C)(C)C)c1,?,12µM,?,0,?,0
CCOc1ccccc1NC(=O)CN(c1ccc(OC)cc1)S(=O)(=O)c1c(C)noc1C,5.8µM,6.5µM,2.6µM,5.2µM,5.8µM,5.2µM
COc1cc(C(CCN2CCCC(C)C2)c2c(OC)cc(OC)c3c(-c4ccccc4)cc(=O)oc23)cc(OC)c1OC (centres undefined),0,0,0,18µM,?,?
Cc1nn2c3c(cnc2c1-c1ccc(Cl)cc1)C(=O)CC(c1ccco1)C3 (centres undefined),0,0,5.8µM,0,0,0
CC(=O)Nc1ccc(OCC(O)CN2CCN(c3cccc(Cl)c3)CC2)cc1 (centres undefined),0,0,16µM,0,0,0
NC(=O)CCCn1c(C(=O)c2cc(Cl)c(N)c(Cl)c2)c2ccc([N+](=O)[O-])cc2[n+]1[O-],21µM,16µM,0,0,?,?
Cc1[nH]c2ccccc2c1SCC(=O)NNC(=O)Nc1ccc(OC(F)(F)F)cc1,0,13µM,0,?,0,0
CCN1CCN(Cc2ccc(NC(=O)c3cc(NC(=O)c4nccnc4N)cc(OC)c3)cc2C(F)(F)F)CC1,0[9.22 µM],?,0,0,0,0
O=C(N/N=C/c1cc2c3c(c1O)CCCN3CCC2)c1ccccc1O,9.2µM,13µM,?,?,4.1µM,?
COc1ccc(CNc2oc(COc3cccc(C)c3)nc2C#N)cc1,-,-,?,-,0,-
COc1cccc(-c2cnc(C(O)c3cccc(CN4CCCCC4)c3)[nH]2)c1 (centres undefined),-,-,0,0,0,0
Cc1ccc(-c2nc(N3CCOCC3)sc2C(=O)N2CCCCC2)cc1,?,0,18µM,0,0,0
O=C(N/N=C/c1ccc[nH]1)c1ccc(O)cc1,0,0,0,0,0,0
COc1ccccc1-c1nnc(N)s1,0,0,0,0,0,0
COc1ccc(-c2oc3ncn4nc(COc5ccccc5)nc4c3c2-c2ccc(OC)cc2)cc1,0,0,0,0,0,0
Cc1cc(C(=O)Nc2c(C)nn(Cc3ccc(Cl)cc3)c2C)no1,0,0,0,0,0,0
Cn1c(SCC(=O)Nc2cccc(Br)c2)nnc1-c1cc2ccccc2o1,0,0,16µM,0,0,0
CCCC/C=C1/CCC(CN(C)C)C1=O (centres undefined),?,5.8µM,?,0,?,0
COc1ccc(CCNC(=O)CCCn2nc(C)c3sc4ccccc4c3c2=O)c(OC)c1,-,-,0,-,0,-
CCOc1ccc(NC(=O)c2cc([N+](=O)[O-])ccc2N2CCOCC2)cc1,?,?,23µM,?,0,?
CCc1ccc(CN(Cc2ccco2)c2cnc(S(C)(=O)=O)nc2C(=O)Nc2cccc(C)c2)cc1,-,-,0,-,0,-
COc1ccc(P(=O)(COc2ccc([N+](=O)[O-])cc2)c2ccc(OC)cc2)cc1,0,0,4.1µM,0,0,0
Cc1cc2cc(CCNC(=O)C(=O)c3c[nH]c4ccccc34)c(=O)[nH]c2cc1C,0,?,?,?,0,13µM
Cc1ccc(C)c(NC(=O)N2CCN(C(=O)c3nsc4ccccc34)CC2)c1,-,-,0,-,0,-
COc1ccc2cc(CN(CC3CCCO3)S(=O)(=O)c3ccc(C(C)=O)cc3)c(=O)[nH]c2c1 (centres undefined),0,0,0,0,0,0
SMILES,SW480 rereplic,MCF10A rerep,KB-V1 MDR tox,HT1080NT lethal,KB-3-1 tox,HT1080 IDH1KD tx
COc1cc(CN2CCN(c3cccc(C)c3C)CC2)cc(OC)c1O,0,0,18µM,0,0,0
CCOC(=O)C1CCCN(C(=O)c2nn(-c3ccc(C)cc3)c(=O)c3c2c2ccccc2n3C)C1 (centres undefined),-,-,0,-,0,-
COc1ccc(O)c(-c2cc(-c3cccc(Br)c3)n[nH]2)c1,0[9.22 µM],?,?,?,0,?
Cc1cc(C)c(OCC(=O)N/N=C/c2ccc3c(c2)OCO3)c(C)c1,?,2.9µM,0,18µM,?,13µM
Cc1c(NC(=O)c2nn3c(c2Br)NC(c2ccccc2)CC3C(F)(F)F)c(=O)n(-c2ccccc2)n1C (centres undefined),0,0,16µM,0,0,0
CCCCn1c(=O)[nH]c(=O)c2c1nc(COC(=O)c1c(C)noc1C)n2CCC,0,0,4.1µM,0,0,0
CC(NC(=O)c1c(O)c2ccccc2n(C)c1=O)c1ccccc1 (centres undefined),23µM,0,?,0,?,0
O=C1C2C3C=CC(C4CC34)C2C(=O)N1CCc1ccccc1 (centres undefined),0,0,18µM,0,0,0
Cc1ccc(/C=N/NC(=O)c2csc3c2CCCC3)cc1,?,1.3µM,?,?,2.1µM,?
O=C(Cn1cnc2c(oc3ccccc32)c1=O)N1CCCc2ccccc21,0,0,4.1µM,0,0,0
COc1ccc2c(c1)c1c(c(=O)n(Cc3ccccc3)c(=O)n1CC(=O)Nc1ccccc1OC)n2C,-,-,0,-,0,-
COc1ccc(CCNc2oc(COc3ccccc3)nc2C#N)cc1,0,0,16µM,0,0,0
COc1ccc(C(=O)NCc2ccc3c(c2)CCN3C(=O)c2cccc(C)c2)cc1OC,-,-,0,-,0,-
Cc1nc(C)c(C(=O)N/N=C/c2cc(Br)ccc2O)s1,?,?,0,?,0,2.1µM
CC1=C(C(=O)Nc2ccccc2)C(c2ccncc2)n2nc(SCc3ccccc3F)nc2N1 (centres undefined),-,-,0,-,0,-
O=C(Nc1ccc(F)cc1)N[C@@H]1CC[C@@H](CCn2cc(-c3ccc(F)cc3)nn2)O[C@@H]1CO,-,-,0,0,0,0
O=C1CC(c2cc(F)cc(F)c2)c2cc3c(cc2N1)OCO3 (centres undefined),-,-,0,-,0,-
Cc1cc2oc(C(=O)Nc3ccc(S(=O)(=O)N(C)c4ccccc4)cc3)cc(=O)c2cc1C,-,-,?,-,0,-
O=C(Nc1ccc(N2CCC(c3ccccc3)C2)c(C(=O)O)c1)c1ccc(Cl)cc1 (centres undefined),-,-,0,-,0,-
C=CCn1cnc2c(c1=O)c1nc3ccccc3nc1n2/N=C/c1cc(OC)c(OC)c(OC)c1,0[9.22 µM],?,?,?,0,?
COc1ccc(NS(=O)(=O)c2ccc(Br)s2)cc1OC,0,0,21µM,0,0,0
Cc1cccc(C(=O)NC(=S)Nc2ccc(S(=O)(=O)N3CCN(C)CC3)cc2)c1,0,?,0,0,0,0
CCOC(=O)C1=C(C)Nc2ncnn2C1c1cc(Br)ccc1F (centres undefined),0[9.22 µM],?,21µM,0,?,?
CCCCN(C)S(=O)(=O)c1ccc(C(=O)N(CCN(C)C)c2nc3ccc(C)cc3s2)cc1,0,0,0,0,0,0
COC(=O)c1sccc1NC(=S)N1CCCCC1,0,0,0,0,0,0
COc1ccc2ccccc2c1/C=N/NC(=S)Nc1cc(S(=O)(=O)N2CCOCC2)ccc1N1CCOCC1,?,?,0,0,?,0
COc1ccccc1CN(Cc1nc2ccccc2c(=O)[nH]1)C(=O)Nc1cccc(C)c1,0,0,?,7.1µM,0,3.5µM
CCN1CCN(Cc2ccc(NC(=O)c3ccc(C)c(NC(=O)c4cncc(-c5cccs5)c4)c3)cc2C(F)(F)F)CC1,?,5.2µM,?,21µM,?,18µM
Cn1cc(Br)c(C(=O)NN2C(=O)C3C(C2=O)C2C=CC3C23CC3)n1 (centres undefined),0,0.73µM,0,0,0,0
CNc1nc(Nc2ccc(C)cc2C)c2sccc2n1,-,-,15µM,?,18µM,?
